Data taken from PubChem BioAssay AID2289 (National Center for Advancing Translational Sciences (NCATS), 2010).
About 3,300 (0.97%) of roughly 340,000 compounds were called active. Another 9% or so got no clear call; they are omitted. The call rests on the fitted dose curve; in most records, active means well fitted inhibition curve with a large enough effect; inconclusive means small, poorly fitted or top-dose-only effect, or effect the other way; inactive means flat fitted curve, though single readings scatter. This is one part of the list.

Test: qHTS Assay for Modulators of miRNAs and/or Inhibitors of miR-21; further: nearly all actives have a fitted effect of over 55% in size
Conditions: HeLa miR-21-FLuc reporter, luciferase luminescence, 48 h; actives lower the signal
How it was run: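 HeLa miR-21-FLuc reporter line, endogenous miR-21; 2000 cells/well in DMEM/10% FBS; compound titration up to ~40uM final, 48 h, 37 degree Celsius; luciferase detection reagent, 15 min lysis, CCD luminescence.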
Potency means the concentration at half of the fitted maximal effect.

Potency, active:
Cc1csc(SCc2nnc(-c3ccc(Cl)cc3)o2)n1 4.65 µM
O=C(CSc1nc2ccccc2s1)N/N=C/c1ccccc1C(=O)O 16.5 µM
Cc1c(C=O)c2cc(OCc3ccccc3)ccc2n1C 4.14 µM
COc1ccc(-c2nc3n(c2C)Cc2ccccc2-3)cc1 6.56 µM
Cc1ccc(N=Nc2c(O)[nH]c3ccc(F)cc23)cc1 1.31 µM
Oc1[nH]c2ccccc2c1N=Nc1ccc(F)cc1 5.85 µM
CCOC(=O)c1c(C)[nH]c(C(=O)CSc2nccc(C)n2)c1C 4.65 µM
CCOC(=O)c1c(C)[nH]c(C(=O)CSc2ccc(Cl)cc2)c1C 7.36 µM
CCOC(=O)c1c(C)[nH]c(C(=O)COC(=O)CNC(=O)c2ccccc2Cl)c1C 13.1 µM
CCOC(=O)c1c(C)[nH]c(C(=O)COC(=O)C2CC2C)c1C (stereo not drawn) 2.61 µM
CCOC(=O)c1c(C)[nH]c(C(=O)COC(=O)CCSc2ccccc2)c1C 13.1 µM
CCOC(=O)c1c(C)[nH]c2cc(Br)c(O)cc12 16.5 µM
CCN1CCN(c2ncnc3c2cnn3-c2ccc(C)c(C)c2)CC1 1.65 µM
Cc1nn(-c2ccccc2)c(Cl)c1/C=N/NC(=O)c1ccnn1C 5.21 µM
O=C(NCC1CCCO1)c1cc(-c2ccccc2F)no1 (stereo not drawn) 14.7 µM
COc1ccc(C2Nc3ccccc3C(=O)N2c2ccc(Cl)cc2)cc1Cn1cc([N+](=O)[O-])cn1 (stereo not drawn) 0.736 µM
Cc1ccc(Cn2cnc3nc4c(cc3c2=O)CC(C)CC4)cc1 (stereo not drawn) 4.65 µM
Cc1ccc(-c2nc3cccnc3s2)cc1NS(C)(=O)=O 4.14 µM
COC(=O)c1sc(-c2cccs2)cc1N 8.26 µM
Cc1ccc2c(CN3CCC(C)CC3)cc(=O)oc2c1C 7.36 µM
COc1ccc(NC(=O)c2cc(C(C)C)on2)c(OC)c1 3.69 µM
COc1ccc(-n2cc(CN(C)CCO)c(-c3cccc(F)c3)n2)cc1 0.414 µM
COc1cc(C)ccc1OCCCOc1ccccc1Cl 6.56 µM
O=C(Nc1cccnc1)c1cc(-c2cc(Cl)ccc2O)n[nH]1 2.33 µM
CCOc1ccc(N=C(/C(C(=O)C(=O)N2CCOCC2)=C(\O)c2ccccc2)c2ccccc2)cc1 3.69 µM
COc1ccc(CCNc2ncccc2C#N)cc1OC 6.56 µM
NC(=O)c1sc2nc(-c3ccccc3)ccc2c1N 1.85 µM
O=C(Cn1cnc2ccccc2c1=O)c1ccc2ccccc2c1 7.36 µM
